Assay outcomes: PubChem, National Center for Advancing Translational Sciences (NCATS)
MARV entry inh: inhibitors of Marburg virus binding or cell entry | Potency, µM (top dose mostly 37.8 µM), hits mostly inhibitors | actives 1.8% (n = 300,000) | Marburg virus pseudotyped entry inhibition, cell reporter; calls by dose curve; tested in HEK293 cells
Lassa entry inh: inhibitors of Lassa virus binding or cell entry | actives 1.2% (n = 300,000) | Lassa virus pseudotype entry inhibition, cell reporter | Potency, µM (doses to about 37.9 µM), hits mostly inhibitors | AID 540256; calls by dose curve; tested in HEK293 cells; note: nearly all actives have a fitted effect of over 50% in size
Shiga inhibitor: blocks Shiga toxin action in Vero cells | actives 9.2% (n = 290,000) | AID 2315 | Vero cells, Shiga toxin protein synthesis inhibition reporter | inhibition, % at 38.7 µM; in the data active = inhibition mostly above about 28%, no sharp cut-off; inactive = mostly below about 43%
CHX counter: counter-screen for Shiga toxin inhibitors: cycloheximide protein synthesis inhibition | max response, % | actives 12% (n = 300,000) | cell reporter, cycloheximide protein synthesis inhibition counterscreen; in the data active = max response mostly above about 13%, no sharp cut-off; inactive = mostly below about 14%; note: read at 38.3 µM for the half of the compounds with a filed dose
AMA1 RON2 block: AMA1-RON2 (P. falciparum) interaction inhibition; AlphaScreen AMA1-biotinylated RON2 peptide binding; Potency, µM (top dose mostly 58.2 µM), most hits filed as inhibitors; actives 0.2% (n = 360,000); active = well fitted inhibition curve with a large enough effect; inconclusive = small, poorly fitted or top-dose-only effect; inactive = no such curve, though single readings can be large or run the other way; note: nearly all actives have a fitted effect of over 45% in size
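AMA1 (3D7) with his tag at 25 nM final met compounds first, then biotinylated RON2 peptide at 25 nM; detection used donor plus acceptor beads, 10 µg/mL apiece, read by AlphaScreen after 30 min at room temperature.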
Hits are given with their value; i = inactive; ? = inconclusive; nt = no result shown; + = active, no number; [ ] = dose if it differs, or a comment. Only a selection was taken, and hits are over-represented in it overall.

SMILES	MARV entry inh	Lassa entry inh	Shiga inhibitor	CHX counter	AMA1 RON2 block
CC(=O)NCCCNc1ccc([N+](=O)[O-])cc1	i	i	34.8	23.4	i
COc1ccccc1NC(=O)Cn1nnc(C(=O)Nc2ccccc2)c1N	i	?	i	i	i
Cc1nc(/N=C\c2ccc(N(C)C)cc2)sc1C	nt	nt	nt	nt	i
CCOc1ccc(NC(=S)Nc2cccc3cnccc23)cc1	i	i	i	14	i
O=C(Cn1cc(SCc2ccc(Cl)cc2)c2ccccc21)N1CCOCC1	?	i	32	26	i
O=C(/C=C\Nc1ccc2c(c1)OCO2)c1cccs1	?	?	66.5	6.9	?
COC(=O)C1CCC(=O)N1C(c1ccc(OC)cc1)c1cc(OC)c(OC)c(OC)c1 (centres undefined)	?	?	nt	nt	i
O=C(CS(=O)(=O)Cc1ccccc1)N1CCN(c2ccccc2F)CC1	?	i	i	i	i
COc1cccc(/C(N)=N/OC(=O)Cc2ccccc2[N+](=O)[O-])c1	?	i	113.3	26.8	i
Cc1ccc(Nc2nc3nonc3[nH]c2=O)cc1	i	i	58	27	i
O=c1c(Cc2ccccc2)c(O)ccn1Cc1ccco1	i	i	i	i	i
COc1cc(O)c2c(=O)c3c(OC)c(O)ccc3oc2c1	i	i	56	37	i
CCOC(=O)c1ccc(NC2c3ccccc3C(=O)N2c2ccccn2)cc1 (centres undefined)	nt	nt	i	i	i
O=C(Nc1cccnc1Cl)c1cc(-c2ccc(O)cc2)on1	i	i	73	25	i
Nc1nnc(-c2cccc([N+](=O)[O-])c2)s1	?	i	i	i	i
CC1CCCCN1C(=O)COC(=O)c1cc([N+](=O)[O-])ccc1N (centres undefined)	?	i	nt	nt	i
CCCN=Cc1sc2ccc(OCC)cc2c1O	?	i	101	41	i
Cc1ccc(NC(=O)c2ccccc2Cl)c(Cl)c1	i	i	68.5	41.7	i
O=C(NCC(=O)N1CCCCC1)c1ccc2ccccc2c1	nt	nt	i	34	i
CCCn1c(C)cc(C(=O)COc2ccc(-c3nnco3)cc2)c1C	?	i	67.0	42.2	i
Cc1ccc(C(=O)NCc2ccc(N(C)C)cc2)cc1NC(=O)c1nsc2ccccc12	nt	5µM	nt	nt	nt
CCOC(=O)/C(C#N)=C\c1ccco1	i	i	i	i	i
COC(=O)N/N=C/c1ccccc1	i	i	i	17	i
Brc1ccc(-c2cn3cc(Cc4ccccc4)sc3n2)cc1	?	i	nt	nt	nt
Cc1ccc(C)c(NC(=O)Cn2c(=O)n(Cc3ccco3)c(=O)c3oc4ccccc4c32)c1	nt	i	nt	nt	nt
SMILES	MARV entry inh	Lassa entry inh	Shiga inhibitor	CHX counter	AMA1 RON2 block
CN(C)c1ccc(C(=O)c2ccc(N(C)C)c3ccccc23)cc1	?	0.25µM	68	25	?
COc1ccc2cc(C(=O)C3CCCN(C4CCOCC4)C3)ccc2c1 (centres undefined)	7.94µM	i	i	i	i
Cc1ccc(NS(=O)(=O)c2cccc(C(=O)N3CCN(C(=O)c4ccco4)CC3)c2)cc1	nt	nt	nt	nt	i
CCn1cc(Br)c(C(=O)Nc2cccc(Cl)c2)n1	i	i	72.8	17.9	i
Cc1cc(C(=O)CSc2ccc3c(c2)OCCO3)c(C)n1C1CC1	?	?	92	67	?
COc1ccc(C(=O)Nc2nnc(SCc3cc(=O)n4cccc(C)c4n3)s2)cc1	nt	i	nt	nt	nt
Cc1ccccc1C(=O)N1CCC(C(=O)NC(C)c2ccc(-n3ccnc3)cc2)CC1 (centres undefined)	i	i	i	i	i
Clc1cccc(N/N=C(\Cc2nc3ccccc3[nH]2)c2ccccc2)c1	?	i	54	21	i
O=C(Nc1nnc(SCc2ccc(F)cc2)s1)C1CC(=O)N(c2ccc3c(c2)OCCO3)C1 (centres undefined)	i	i	i	15	i
Cc1cn(CC(=O)N(C)Cc2ccco2)c(=O)[nH]c1=O	nt	nt	nt	nt	i
CC1=NN(Cc2cc(C(C)(C)C)c(O)c(C(C)(C)C)c2)C(=O)C1	nt	nt	i	i	i
Cc1cc(NCCCn2ccnc2)n2nc(-c3ccc(Cl)cc3)cc2n1	i	i	i	20	i
Cc1ccc(-n2nc3cc(C)c(N)cc3n2)cc1	?	13µM	96	53	i
Cc1cccc(NC(=O)c2cc(NC(=O)c3ccco3)ccc2Cl)n1	?	i	21	i	i
C#CCOc1ccc(C(=O)N(C)c2ccccc2I)cc1	nt	nt	i	i	nt
Nc1ccc2nc(SCC(=O)Nc3ccc(N4CCOCC4)c(Cl)c3)sc2c1	?	i	i	21	i
Cc1cccc(C)c1NC(=O)c1ccc(-c2ccc(Cl)cc2Cl)o1	10µM	?	i	i	i
CSc1cccc(NC(=O)CC2Oc3ccccc3NC2=O)c1 (centres undefined)	nt	nt	i	i	i
Cc1cccc(C)c1-n1c(C)cc(/C=N\Nc2ccc([N+](=O)[O-])cn2)c1C	i	?	66.7	27.8	?
Cc1cc(NCCN2CCOCC2)c2ccc3ccccc3c2n1	nt	nt	84	23	i
CCC(NC(=O)c1cc(COc2ccc(F)cc2Cl)on1)c1ccncc1 (centres undefined)	nt	nt	i	6.4	i
Cc1ccc(CCNC(=O)c2cc(-c3ccccc3)n[nH]2)cc1	nt	i	nt	nt	nt
COc1ccc(/C=C(/CC(=O)NCc2ccc(Cl)cc2)c2nc3ccccc3s2)cc1	i	?	i	19.4	i
CC(=O)Nc1ccc(/C=N/NC(=O)c2cc3ccccc3nc2C)cc1	i	?	i	i	i
O=c1oc2ccccc2cc1-c1csc(NN=C2CCCC2)n1	?	?	i	14	i
SMILES	MARV entry inh	Lassa entry inh	Shiga inhibitor	CHX counter	AMA1 RON2 block
O=C(c1cc2cc(Br)ccc2oc1=O)N1CCCC1	i	i	i	i	i
Cc1ccc2c(c1)C(c1ccncc1)=NNC(c1ccccc1)=N2	i	i	103	50	i
CC(=O)Nc1ccc(N2CCCC2)cc1	i	i	i	i	i
COc1ccc(C)cc1NC(=O)N1CCN(S(=O)(=O)c2ccc3c(ccn3C)c2)CC1	nt	i	nt	nt	nt
COc1ccc(NC(=O)c2oc3ccccc3c2NC(=O)C2CC2)c(OC)c1	nt	nt	i	i	4.5µM
Cc1ccnc2nc(C(=O)OCCOc3ccc(F)cc3)nn12	i	i	i	i	i
CCOC(=O)c1nn(-c2ccc(F)cc2)c(=O)cc1OCC(=O)Nc1ccc(F)c(F)c1	i	i	nt	nt	i
NC(=O)NC(=O)C(Nc1ccc(N2CCCCC2)cc1)c1ccccc1 (centres undefined)	?	i	121	51	?
O=C(O)C1CCN(C(=O)c2ccco2)CC1	?	i	i	i	i
CCOc1ccc(-c2nc(CNC(=O)NC3CCCCC3)c(C)o2)cc1	nt	i	nt	nt	nt
CCc1ccc(NC(=S)N(CCCN2CCOCC2)Cc2ccccn2)cc1	i	i	31	39	i
CCN(CC)S(=O)(=O)c1ccc(-c2cn3cc(Cl)ccc3n2)cc1	?	i	i	i	i
